About 79,000 compounds went through this panel and 15% of them were active in at least one assay; those are over-represented in the sample as a whole. The source made the active and inactive calls. Cut-off read from the data, not from the text of the source: active = growth inhibition above about 70%; inactive = the rest.
Experiments:
[1] = NCI Yeast Anticancer Drug Screen. Data for the rad50 strain (AID 155);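 note: 0% = growth of vehicle-only cultures of the same strain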; conditions: S. cerevisiae rad50 strain growth inhibition, stronger effect = higher value
In short: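 Compounds were tested on a yeast strain with an engineered DNA damage repair alteration; the reported value is growth inhibition normalised to vehicle treatment.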

[2] = NCI Yeast Anticancer Drug Screen. Data for the mec2-1 strain (AID 157); conditions: S. cerevisiae mec2-1 strain, stronger effect = higher value
In short: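 Mutant yeast (mec2-1) grown with compound; growth inhibition relative to vehicle control reported.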

[3] = NCI Yeast Anticancer Drug Screen. Data for the sgs1 mgt1 strain (AID 161);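 note: 0% = growth of cultures given vehicle only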; conditions: S. cerevisiae sgs1 mgt1 strain, stronger effect = higher value
In short: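 Percent growth inhibition was derived by comparing compound-exposed mutant yeast with vehicle-exposed cultures. The strain carries alterations in DNA damage repair.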

[4] = NCI Yeast Anticancer Drug Screen. Data for the cln2 rad14 strain (AID 165);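 note: 0% = growth equal to vehicle treated cultures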; conditions: S. cerevisiae cln2 rad14 strain, stronger effect = higher value
In short: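 Readout is yeast growth inhibition versus vehicle-treated controls, using a strain with cln2 and rad14 alterations exposed to compound.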

[5] = NCI Yeast Anticancer Drug Screen. Data for the bub3 strain (AID 167); conditions: S. cerevisiae bub3 mutant strain, stronger effect = higher value
In short: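 Growth of a checkpoint-deficient yeast mutant is measured after compound exposure. Values represent inhibition relative to vehicle.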

[6] = NCI Yeast Anticancer Drug Screen. Data for the mlh1 rad18 strain (AID 175); conditions: S. cerevisiae mlh1 rad18 strain growth inhibition, stronger effect = higher value
In short: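 Genetically defined yeast (DNA repair-deficient) exposed to compounds; growth inhibition determined relative to vehicle.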

[7] = at 5.0 µM (retest, dose inferred, filed as 0.5)
[8] = at 50.0 µM (retest, dose inferred, filed as 5.0)

Measured: growth inhibition

Cc1ccc(SC2=C(N(C)C)C(=O)c3ccccc3C2=O)cc1
inactive: [1]; [7] 3% | [2]; [7] -13% | [2]; at 50.0 µM 14.1% | [3]; [7] -1% | [4]; [7] 42% | [4]; at 50.0 µM 58.1% | [5]; [7] 4% | [6]; [7] -3%
active: [1]; [8] 90% | [1]; at 50.0 µM 96% | [2]; [8] 94% | [3]; [8] 91% | [3]; at 50.0 µM 77.3% | [4]; [8] 94% | [5]; [8] 90% | [5]; at 50.0 µM 95.2% | [6]; [8] 89% | [6]; at 50.0 µM 89.7%

O=C(CSc1cc[o+]cc1)c1cccc([N+](=O)[O-])c1
inactive: [1]; [7] 0% | [1]; [8] 49% | [1]; at 50.0 µM 65.8% | [2]; [7] 2% | [3]; [7] 4% | [3]; at 50.0 µM 68% | [4]; [7] -5% | [4]; [8] 53% | [5]; [7] 4% | [6]; [7] -3%
active: [2]; [8] 87% | [2]; at 50.0 µM 81.8% | [3]; [8] 86% | [4]; at 50.0 µM 78.5% | [5]; [8] 92% | [5]; at 50.0 µM 97.1% | [6]; [8] 85% | [6]; at 50.0 µM 93.5%

Cc1ccc(OC/C=C/c2ccc(Cl)cc2)cc1
inactive: [1]; [7] -2% | [2]; [7] 0% | [2]; at 50.0 µM 53.1% | [3]; [7] 16% | [4]; [7] -2% | [4]; at 50.0 µM 65% | [5]; [7] 2% | [5]; at 50.0 µM 67.4% | [6]; [7] 5%
active: [1]; [8] 75% | [1]; at 50.0 µM 77.2% | [2]; [8] 88% | [3]; [8] 91% | [3]; at 50.0 µM 85.2% | [4]; [8] 84% | [5]; [8] 86% | [6]; [8] 90% | [6]; at 50.0 µM 85.2%

Cc1cc(CN(Cc2ccccc2)Cc2nc3ccccc3[nH]2)c(O)c(CN(Cc2nc3ccccc3[nH]2)Cc2nc3ccccc3[nH]2)c1
active: [1]; at 50.0 µM 73% | [2]; at 50.0 µM 72.5% | [3]; [8] 70% | [3]; at 50.0 µM 94.3% | [6]; [8] 79% | [6]; at 50.0 µM 93.3%
inactive: [1]; [7] 7% | [1]; [8] 44% | [2]; [7] -3% | [2]; [8] 24% | [3]; [7] 1% | [4]; [7] -5% | [4]; [8] 59% | [4]; at 50.0 µM 67.3% | [5]; [7] 3% | [5]; [8] 66% | [5]; at 50.0 µM 27.9% | [6]; [7] 2%

Fc1ccc(CSC(=S)Nc2cccc(C(F)(F)F)c2)cc1
active: [1]; [8] 99% | [1]; at 50.0 µM 99.6% | [2]; [8] 100% | [2]; at 50.0 µM 99.8% | [3]; [8] 100% | [3]; at 50.0 µM 99.7% | [4]; [8] 99% | [4]; at 50.0 µM 99.5% | [5]; [8] 100% | [5]; at 50.0 µM 99.7% | [6]; [8] 99% | [6]; at 50.0 µM 99.5%
inactive: [1]; [7] 10% | [2]; [7] 9% | [3]; [7] 12% | [4]; [7] 3% | [5]; [7] -2% | [6]; [7] 7%

c1ccc(-c2c3ccccc3cc3ccc4ccccc4c23)nc1
inactive: [1]; [7] 8% | [1]; [8] 48% | [2]; [7] -6% | [2]; [8] 40% | [2]; at 50.0 µM 52.9% | [3]; [7] 0% | [3]; [8] -42% | [3]; at 50.0 µM 62.3% | [4]; [7] 10% | [4]; [8] 45% | [4]; at 50.0 µM 49.5% | [5]; [7] 3% | [6]; [7] -8% | [6]; [8] 43%
active: [1]; at 50.0 µM 78.7% | [5]; [8] 71% | [5]; at 50.0 µM 71% | [6]; at 50.0 µM 81.2%

CC(C)C[P+](c1ccccc1)(c1ccccc1)c1ccccc1
active: [6]; at 50.0 µM 73.9%
inactive: [1]; [7] 0% | [1]; [8] 23% | [1]; at 50.0 µM 62.6% | [2]; [7] -3% | [2]; [8] 54% | [2]; at 50.0 µM 58.9% | [3]; [7] -34% | [3]; [8] 9% | [3]; at 50.0 µM 50.6% | [4]; [7] -5% | [4]; [8] 10% | [4]; at 50.0 µM 49.5% | [5]; [7] -7% | [5]; [8] 24% | [5]; at 50.0 µM 54.2% | [6]; [7] 12% | [6]; [8] 45%

CCOc1c(N=Nc2ccccc2Cl)c(-c2ccccc2)nn1C(=S)S
inactive: [1]; [7] -1% | [1]; [8] 20% | [1]; at 50.0 µM 52.7% | [2]; [7] -4% | [2]; [8] 24% | [2]; at 50.0 µM 57.6% | [3]; [7] -2% | [3]; [8] -70% | [3]; at 50.0 µM 28.8% | [4]; [7] -7% | [4]; [8] 27% | [4]; at 50.0 µM 48.5% | [5]; [7] 3% | [5]; [8] 64% | [6]; [7] -2% | [6]; [8] 31% | [6]; at 50.0 µM 42.9%
active: [5]; at 50.0 µM 78.5%

CC(=O)OCC1CC2OC2CC1C (stereo not given)
inactive: [1]; [7] 1% | [1]; [8] 2% | [2]; [7] 6% | [2]; [8] -5% | [2]; at 50.0 µM 50.1% | [3]; [7] 15% | [3]; [8] 7% | [4]; [7] 34% | [4]; [8] 9% | [4]; at 50.0 µM 68.1% | [5]; [7] 27% | [5]; [8] 19% | [6]; [7] -12% | [6]; [8] -26% | [6]; at 50.0 µM 63%
active: [1]; at 50.0 µM 70.1% | [3]; at 50.0 µM 70.4% | [5]; at 50.0 µM 75%

Cc1ccc[n+](CC(=O)C2CCC3C4CC=C5CC(O)CCC5(C)C4CCC23C)c1 (stereo not given)
inactive: [1]; [7] 2% | [1]; [8] 28% | [2]; [7] 1% | [2]; [8] 24% | [3]; [7] 5% | [3]; [8] 64% | [4]; [7] 6% | [4]; [8] 25% | [5]; [7] 3% | [5]; [8] 27% | [6]; [7] -4% | [6]; [8] 24%
active: [1]; at 50.0 µM 95.4% | [2]; at 50.0 µM 98.2% | [3]; at 50.0 µM 98.8% | [4]; at 50.0 µM 90.1% | [5]; at 50.0 µM 96.8% | [6]; at 50.0 µM 98%

From PubChem BioAssay (NCI)
